From PubChem BioAssay (Tox21)
Inconclusive results are not listed. A call without a number means that no potency is given here. Active and inactive are the calls of the source. Calls follow the shape of the dose curve; as a rule, active = well fitted activation curve with a large enough effect in the signal ratio in the repeat runs, with a control signal flat (not every such curve was filed as active); inconclusive = weak or mixed curves; inactive = flat fitted curve, though single readings scatter; the % refers to the signal ratio.

test: qHTS assay for small molecule activators of the heat shock response signaling pathway (AID 743210); details: HeLa HSE-bla reporter, beta-lactamase ratio, 5 h; series mostly up to 62.6 µM
Source text: U.S. Tox21 Program National Center for Advancing Translational Sciences [NCATS] NIH Chemical Genomics Center [NCGC] U.S. Environmental Protection Agency [EPA] National Institutes of Environmental Health Sciences [NIEHS] National Toxicology Program [NTP] U.S. Food and Drug Administration [FDA] Tox21 Assay Overview: Various chemicals, environmental and physiological stress conditions may lead to the activation of heat shock response/ unfolded protein response (HSR/UPR). There are three heat shock transcription factors (HSFs) (HSF-1, -2, and -4) mediating transcriptional regulation of the human HSR. To identify the compounds that activate HSR signaling, HSE-bla HeLa cell line (Invitrogen, Carlsbad, CA, USA) containing a beta-lactamase reporter gene under the control of the heat shock response elements was used to screen the Tox21 10K compound library.
Tox21 Assay Protocol Summary: The CellSensor HSE-bla HeLa cells (Invitrogen, Carlsbad, CA, USA) were dispensed at 1500 cells/6uL/well into 1536-well black wall/clear bottom plates using a Multidrop combi (Thermo Fisher Scientific, Waltham, MA) dispenser. After the assay plates were incubated at 37 C and 5% CO2 overnight, 23 nL of compounds dissolved in DMSO, positive controls or DMSO only was transferred to the assay plate by a Pintool station (Kalypsys, San Diego, CA). The plates were incubated at 37 C for 5 h. After 1 uL of LiveBLAzerTM B/G FRET substrate was added using a Flying Reagent Dispenser (Beckman Coulter, Indianapolis, IN, USA), the plates were incubated at room temperature for 2.5 h, and fluorescence intensity was measured by an Envision plate reader (PerkinElmer, Shelton, CT).

Row | Structure (SMILES) | Potency | activation
1 | CCOC(=O)c1ccc(C2CCC(NC[C@H](O)COc3ccc(O)c(NS(C)(=O)=O)c3)CC2)cc1 (stereo not given in full) | inactive | 
2 | CC/C=C\CCCCCO | inactive | 
3 | OCCN1CCN(CCCN2c3ccccc3Sc3ccc(C(F)(F)F)cc32)CC1 | inactive | 
4 | CC(C)Cn1cnc2c(N)nc3ccccc3c21 | inactive | 
5 | CCCC1CCC(=O)CC1 | inactive | 
6 | O=C(O)CCN(C1(C(=O)NO)CCCC1)S(=O)(=O)c1ccc(Oc2ccc(F)cc2)cc1 | inactive | 
7 | O=C(O)Cc1ccc2c(c1)C(=O)c1ccccc1CO2 | inactive | 
8 | CCN(CC)c1ccc2c(-c3ccc(S(=O)(=O)O)cc3S(=O)(=O)[O-])c3ccc(=[N+](CC)CC)cc-3oc2c1 | inactive | 
9 | Cc1c(F)c(N2CCNC(C)C2)cc2c1c(=O)c(C(=O)O)cn2C1CC1 (stereo not given) | inactive | 
10 | NC(=O)c1cccc([N+](=O)[O-])c1 | inactive | 
11 | O=C1CCCCCCCCCCCCCCCO1 | inactive | 
12 | CC(=O)c1ccc(C(C)=O)cc1 | inactive | 
13 | Clc1ccnc(Cl)n1 | inactive | 
14 | C=CCn1c(=O)n(CC=C)c(=O)n(CC=C)c1=O | inactive | 
15 | O=[N+]([O-])c1ccc(O)cc1C(F)(F)F | inactive | 
16 | CC(C)OC(=O)C(O)(CC(=O)O)CC(=O)O | inactive | 
17 | CCCCC(CC)COC(=O)CCCCC(=O)OCc1ccccc1 (stereo not given) | inactive | 
18 | Nc1ccc(C(=O)O)c(O)c1 | inactive | 
19 | O=C(O)c1cc(=O)c2ccccc2o1 | inactive | 
20 | O=C(O)CN(CCN(CC(=O)O)CC(=O)O)CC(=O)O |  | 0.0247% [at 2.7 µM] (inactive)

Row | Structure (SMILES) | Potency | activation
21 | O=[N+]([O-])c1cccc(C(F)(F)F)c1 | inactive | 
22 | COc1cc(S(=O)(=O)O)c(C)cc1N=Nc1c(O)ccc2cc(S(=O)(=O)O)ccc12 | inactive | 
23 | COc1c(C)c2c(c(O)c1C/C=C(\C)CCC(=O)OCCN1CCOCC1)C(=O)OC2 | inactive | 
24 | CCCc1ccc(OCC(=O)N2CCN(C(=O)COc3ccc(CCC)cc3OC)CC2)c(OC)c1 | inactive | 
25 | O=C(Oc1ccccc1)Oc1ccccc1 | inactive | 
26 | Cc1cc(C)c(/C=C2\C(=O)Nc3ccccc32)[nH]1 | inactive | 
27 | O=C(/C=C/c1ccc(O)c(O)c1)O[C@@H](C(=O)O)[C@@H](OC(=O)/C=C/c1ccc(O)c(O)c1)C(=O)O | inactive | 
28 | O=C(/C=C/c1ccccc1)OC/C=C/c1ccccc1 | inactive | 
29 | O=C(O)[C@H](O)[C@@H](O)[C@H](O[C@@H]1O[C@H](CO)[C@H](O)[C@H](O)[C@H]1O)[C@H](O)CO | inactive | 
30 | Cc1ccc(C(=O)O)cc1 | inactive | 
31 | CCO[C@@H]1O[C@H](C(COCc2ccccc2)OCc2ccccc2)[C@H](OCc2ccccc2)[C@H]1O (stereo not given in full) | inactive | 
32 | Cc1ccc(N/N=c2\c(=O)cc/c(=N\Nc3ccc(S(=O)(=O)O)cc3)c2=O)c(C)c1 | inactive | 
33 | CC(C)(c1cc(Br)c(OCC(Br)CBr)c(Br)c1)c1cc(Br)c(OCC(Br)CBr)c(Br)c1 (stereo not given) | inactive | 
34 | Cc1c(C)c2c(c(C)c1OC(=O)c1cccnc1)CC[C@@](C)(CCC[C@H](C)CCC[C@H](C)CCCC(C)C)O2 | inactive | 
35 | Nc1nc2c(ncn2COCCO)c(=O)[nH]1 | inactive | 
36 | COC(C)=O | inactive | 
37 | CCN1C(=O)c2ccccc2C1Nc1ccc(OCCN2CCCCC2)cc1 (stereo not given) | inactive | 
38 | O=C(O)c1cc(-c2ccc(F)cc2F)ccc1O | inactive | 
39 | CN(C)Cc1ccccc1O | inactive | 
40 | CN(C)C(=O)COC(=O)Cc1ccc(OC(=O)c2ccc(N=C(N)N)cc2)cc1 | inactive | 
